22 compounds from PubChem BioAssay (NCATS) can be followed below.

Values joined by “and” are separate entries in the source; they are usually repeats but may differ in a detail not shown here. Identical values can stand only once. Records with an inconclusive call do not appear. Some structures have more than one record in an assay (separate samples or runs), and their calls can disagree. A number with no mark means an inactive call. Active and inactive are the calls of the source. Unless noted, calls follow the shape of the dose curve; as a rule, active = well fitted curve in the direction sought with a large enough effect; inconclusive = small, poorly fitted or top-dose-only effect, or another doubt; inactive = no such curve, though single readings can be large; an effect the other way counts as inactive or inconclusive.

For test [1], the target named is Cellular tumor antigen p53 (Homo sapiens) (UniProt P04637). The test is described as follows: Primary qHTS for small molecule compounds that upregulate eGFP-tagged delta133p53alpha (in N-terminal) cells. (AID 2060322). Also: nearly all actives have a fitted effect of over 75% in size. Also: potency is read from the fitted curve at half-maximal effect.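 As to activation: series mostly up to about 56 µM; 0% = DMSO vehicle and 100% = reference activator.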 To be noted: NCI-H358 eGFP-delta133p53alpha fluorescence, 24 h; activation: active compounds read high. In outline:
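NCI-H358 cells pre-induced 24 h with 10 ng/ml doxycycline to express N-terminal eGFP-delta133p53alpha, then dosed 24 h at 37C without doxycycline; fixed, Hoechst-stained, GFP intensity by laser scanning cytometry, normalized to DMSO (0%) and 57.5 uM 5-azacytidine (100%).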
A general note: In qHTS, concentration-response curves come from the screen itself.

The target in test [2] is Aldehyde dehydrogenase, mitochondrial (Homo sapiens) (UniProt P05091). The test is described as follows: qHTS for Inhibitors of the Aldehyde Dehydrogenase Family (ALDH2) Primary screen (AID 2061308).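 Also: plate controls were vehicle for no effect and reference inhibitor for full effect; nearly all actives have a fitted effect of over 55% in size.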
The target of test [3] is Retinaldehyde dehydrogenase 3 (Homo sapiens) (UniProt P47895). In words: qHTS for Inhibitors of the Aldehyde Dehydrogenase Family (ALDH1A3) Validation screen (AID 2061312). Also: % is scaled to controls: 0 for no effect and ±100 for the full control effect; nearly all actives have a fitted effect of over 45% in size.
Test [4] shares this target. In words: qHTS for Inhibitors of the Aldehyde Dehydrogenase Family (ALDH1A3) Primary screen (AID 2061315).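 Also: plate controls were DMSO vehicle for no effect and reference inhibitor for full effect.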
A short description of test [5]: BET inhibitor-based combinations targeting novel dependencies in MECOM-rearranged (r) AML: SET-2 cell line (AID 2202231). Also: nearly all actives have a fitted effect of over 35% in size. Also: potency is read from the fitted curve at half-maximal effect.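 As to viability: plate controls were DMSO treated cells for no effect and wells without cells for full effect.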 To be noted: SET-2 AML cells viability, CellTiter-Glo luminescence, 48 h; viability: active compounds read low, concentration not given here. In outline: (§1)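 Cells were plated at 500 per well and exposed to an 11-point dose series of each drug for 48 hr. Viability was measured by CellTiter-Glo luminescence, normalized to DMSO and empty-well controls, and summarized as AUC and per-cell-line Z-AUC.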
(In general: In ATP-based viability assays light output follows the ATP content of the culture.)

A short description of test [6]: BET inhibitor-based combinations targeting novel dependencies in MECOM-rearranged (r) AML: OCI-AML3 cell line (AID 2202232). Also: nearly all actives have a fitted effect of over 35% in size. Also: potency is read from the fitted curve at half-maximal effect. To be noted: Potency: OCI-AML3 viability. In outline:
as §1

The nature of test [7]: BET inhibitor-based combinations targeting novel dependencies in MECOM-rearranged (r) AML: MV-4-11 cell line (AID 2202233). Also: nearly all actives have a fitted effect of over 45% in size. Also: potency is read from the fitted curve at half-maximal effect. A digest of the protocol: (§2)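 Activity is given as area under the curve and as Z-AUC, mean-centred within each cell line. It comes from 11-point dose curves normalized to DMSO and empty wells. CellTiter-Glo luminescence was read after 48 hr drug exposure of 500 cells/well.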

A short description of test [8]: BET inhibitor-based combinations targeting novel dependencies in MECOM-rearranged (r) AML: HNT-34 cell line (AID 2202234). Also: nearly all actives have a fitted effect of over 35% in size. Also: potency is read from the fitted curve at half-maximal effect. A digest of the protocol: as §2
Test [9] is described as follows: BET inhibitor-based combinations targeting novel dependencies in MECOM-rearranged (r) AML: UCSD-AML1 cell line (AID 2202235). Also: nearly all actives have a fitted effect of over 40% in size. Also: potency is read from the fitted curve at half-maximal effect. In outline: as §2
Test [10] is described as follows: BET inhibitor-based combinations targeting novel dependencies in MECOM-rearranged (r) AML: AML-194 cell line (AID 2202237; also: nearly all actives have a fitted effect of over 40% in size; also: potency is read from the fitted curve at half-maximal effect). In outline: as §1
The nature of test [11]: BET inhibitor-based combinations targeting novel dependencies in MECOM-rearranged (r) AML: AML-191 cell line (AID 2202236; also: nearly all actives have a fitted effect of over 35% in size; also: potency is read from the fitted curve at half-maximal effect). A digest of the protocol:
as §1

The target in test [12] is Aldehyde dehydrogenase, mitochondrial (Homo sapiens) (UniProt P05091). The test is described as follows: qHTS for Inhibitors of the Aldehyde Dehydrogenase Family (ALDH2) Validation screens (AID 2061302; active = well fitted inhibition curve with a large enough effect; title and protocol of this record describe different tests;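 also: plate controls were DMSO vehicle for no effect and maximal DPI positive control response for full effect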).
For test [13], the target named is Cellular tumor antigen p53 (Homo sapiens) (UniProt P04637). The test is described as follows: Primary qHTS for small molecule compounds that upregulate eGFP-tagged delta133p53alpha (in C-terminal) cells. (AID 2060324).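 Also: 0% = DMSO wells and 100% = 57.5 µM 5-azacytidine.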 In outline:
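C-terminal eGFP-tagged delta133p53alpha NCI-H358 line; dox-induced (100 ng/ml, 24 h) then plated without dox; compounds pinned in titration, 24 h 37 °C/5% CO2; PFA fix, Hoechst nuclei; GFP by LSC.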

Sequence of Cellular tumor antigen p53 (Homo sapiens) (P04637 whole entry, looked up): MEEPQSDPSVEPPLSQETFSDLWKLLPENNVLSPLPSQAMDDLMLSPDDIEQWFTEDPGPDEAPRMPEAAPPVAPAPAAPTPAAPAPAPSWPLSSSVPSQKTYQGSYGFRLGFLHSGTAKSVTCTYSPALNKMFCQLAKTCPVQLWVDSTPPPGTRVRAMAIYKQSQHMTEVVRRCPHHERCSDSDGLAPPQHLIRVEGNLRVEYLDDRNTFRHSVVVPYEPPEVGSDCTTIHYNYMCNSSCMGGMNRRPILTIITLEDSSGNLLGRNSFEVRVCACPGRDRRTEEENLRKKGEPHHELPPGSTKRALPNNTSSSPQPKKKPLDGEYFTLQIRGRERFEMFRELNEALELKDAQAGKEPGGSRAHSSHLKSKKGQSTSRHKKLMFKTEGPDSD

For `c1ccc2c(CCNc3ccc(Nc4ccncc4)cc3)c[nH]c2c1`, the Potency in [1] is 30.6 µM (active); in test [5] it was 10.5 µM (active); in test [6], 1.32 µM (active); in [7] it was 0.934 µM (active); in [8], 2.95 µM (active); in [9], 3.72 µM (active). For the same compound, the Potency in test [10] was 3.32 µM (active). The activation in test [1] was -5.73%. Further, the Potency result in test [2], in test [3] and in test [4] was “inactive” throughout.

For orientation: viability means a read-out of living cells in per cent, often relative to untreated cells. As to `CCCNC(=O)Nc1ccc(Oc2ncnc3cc(OC)c(OC)cc23)cc1Cl`, the Potency in test [1] was 26.9 µM (active). The activation in test [1] was 17.1%. Besides, the Potency result in test [2], in test [4], in [6], in [8], in test [9] and in [11] was “inactive” in each case. In test [5], the viability is 92.8%.

Consider `O=C(Nc1ccc([N+](=O)[O-])cc1Cl)c1cc(Cl)ccc1O`, for which the Potency was 4.26 µM (active) in [1]; 1.66 µM (active) in [6]; 4.17 µM (active) in test [7]; 1.05 µM (active) in test [8]; 1.32 µM (active) in test [9]; 1.48 µM (active) in test [10]. Moreover, the activation in test [1] is 122% and -83.1%. For the same compound, the Potency entry in test [12] was “inactive”.

`Nc1nc(NCCNc2ncc(-n3ccnc3)c(-c3ccc(Cl)cc3Cl)n2)ccc1[N+](=O)[O-]`: the Potency in [1] was 8.49 µM (active); in [7] it was 8.33 µM (active); in [8], 4.17 µM (active). Moreover, in test [1], the activation is -14%. Further, the Potency entry in [2], in test [4], in [6] and in [10] was “inactive” in each case. Besides, in [5], the viability was 116%.

For `COc1ccc(C2CC(c3ccccc3)=NN2c2ccc(S(N)(=O)=O)cc2)cc1` (stereo not drawn), in test [1], the Potency is 21.7 µM (active). Moreover, in [1], the activation was -16.2%. Also, the Potency entry in test [2], in test [3], in test [4], in test [9], in test [11] and in [10] was “inactive” each time. Also, in [5], the viability is 112%.

Regarding `Cc1ccnc(NS(=O)(=O)c2ccc(NC(=O)Nc3ccc(S(=O)(=O)Nc4nccc(C)n4)cc3)cc2)n1`, the Potency in test [1] was 9.68 µM (active). Besides, the activation in test [1] is 21%. Also, the Potency result in test [2], in test [4], in test [7], in test [8], in test [9] and in test [11] was “inactive” throughout. The Potency entry in test [10] is “inactive”. Further, in [5], the viability is 112%.

For `Fc1cc(-c2cccc3ncc(-c4cnn(C5CCNCC5)c4)nc23)cc(F)c1CN1CCOCC1`, the Potency in [1] was 27.3 µM (active); in test [5] it was 4.68 µM (active); in test [6] it was 11.8 µM (active); in test [7], 0.934 µM (active); in test [8] it was 2.35 µM (active); in test [9], 3.32 µM (active). The Potency was 10.5 µM (active) in [11] and 6.61 µM (active) in [10]. Moreover, the activation in test [1] is -17.4%. Besides, the Potency entry in test [2] and in [4] was “inactive” each time.

As to `Cc1nccn1CC1CCc2c(c3ccccc3n2C)C1=O` (stereo not drawn), in test [1], the Potency was 34.7 µM (active); the activation is 4.27% and -3.67%. Moreover, the Potency entry in test [2] was “inactive”. For the same compound, the Potency entry in test [4] is “inactive”.

Regarding `NNc1nncc2ccccc12`, the activation in [1] was 19.2% and 11.4% and 5.29%. For the same compound, the Potency result in test [13] was “inactive”.

`CCCCCCCCCC(=O)NC(CN1CCOCC1)[C@H](O)c1ccccc1` (stereo partly drawn): in test [1], the activation is -7.14%. Also, in test [13], the Potency result is “inactive”.

Take `CC(C)n1nc(-c2cc3cc(O)ccc3[nH]2)c2c(N)ncnc21`: the Potency in [1] is 21.3 µM (active); in test [5] it was 2.09 µM (active); in [6], 1.86 µM (active); in test [7], 0.417 µM (active); in test [8], 0.372 µM (active); in test [9], 0.332 µM (active). The Potency in test [11] is 0.934 µM (active). The activation in test [1] is 17.6%. Besides, the Potency result in [2] is “inactive”.

As for `O=c1oc(Cl)c(Cl)c2ccccc12`, the activation in test [1] was 3%. Besides, the Potency result in test [13] is “inactive”.

For `COc1cc(N2CCC(N3CCN(C)CC3)CC2)ccc1Nc1ncc(Cl)c(Nc2ccccc2S(=O)(=O)C(C)C)n1`, the Potency in [1] is 30.1 µM (active); in [5] it was 18.6 µM (active); in test [6], 2.63 µM (active); in [7], 0.468 µM (active); in [8], 16.6 µM (active); in test [9] it was 2.95 µM (active). For the same compound, the Potency in test [11] is 10.5 µM (active); in test [10], 16.6 µM (active). The activation in test [1] is 16.9%. Besides, the Potency entry in test [2] was “inactive”.

`O=C(NCC1CCCCN1)c1cc(OCC(F)(F)F)ccc1OCC(F)(F)F` (stereo not drawn): the Potency in [1] was 27.3 µM (active). For the same compound, the activation in test [1] was 9.6%. Besides, the viability in [5] was 112%. Besides, the Potency result in [7], in test [8], in test [11] and in test [10] was “inactive” each time.

With `COc1ccc(Br)cc1S(=O)(=O)NC(=O)/C=C/c1ccccc1Cc1ccc2ccccc2c1`, the activation in [1] was -15.8%. The Potency entry in test [13] is “inactive”.

Take `O=C1N=C(O)CN1/N=C/c1ccc(-c2ccc([N+](=O)[O-])cc2)o1`: the activation in test [1] is 5.02% and 6.04%. Also, the Potency result in [13] was “inactive”.

As to `COc1ccc(-c2cc3nccn3c(Nc3ncccc3C(N)=O)n2)cc1OC`, the Potency in [1] was 4.78 µM (active); in [7], 0.372 µM (active); in [9] it was 6.61 µM (active); in test [11], 8.33 µM (active). Further, the activation in test [1] is 14.1%. Also, the Potency entry in test [2] and in test [4] was “inactive” each time.

On to `N#Cc1cc([N+](=O)[O-])c2sc(C(N)=O)[n+]([O-])c2c1`, for which, in test [1], the activation is -56.4%. The Potency entry in [13] was “inactive”.

As to `CCCOc1ccc2nc(NC(=O)OC)[nH]c2c1`, the Potency in [1] was 0.0685 µM (active); in test [5], 0.525 µM (active); in test [6], 0.332 µM (active); in test [7] it was 0.372 µM (active); in [8], 0.235 µM (active); in [9], 0.263 µM (active). The results for the Potency in test [11] and in test [10] were 0.263 µM (active) and 0.235 µM (active), respectively. Also, the activation in [1] was 62.8%.

Take `N#C/C(=C\c1ccc(O)c(O)c1)C(=O)NCCc1ccccc1`: in test [1], the activation was -26.1%. Besides, in test [13], the Potency entry was “inactive”.

As for `O=C(/C=C/c1ccc(O)c(O)c1)OCCc1ccccc1`, the activation in [1] was -0.816%. Besides, the Potency entry in test [13] was “inactive”.

On to `Cn1c2ccccc2c2c3c(c4c5ccccc5n(CCC#N)c4c21)CNC3=O`, for which the Potency was 16.9 µM (active) in test [1]; 0.417 µM (active) in test [7]; 3.32 µM (active) in test [8]; 8.33 µM (active) in test [9]; 3.32 µM (active) in test [11]; 4.68 µM (active) in test [10]. For the same compound, in [1], the activation is -13.5%. Further, the Potency result in test [2] and in [4] was “inactive” each time.
